The record followed here is PubChem BioAssay.

The nature of assay [1]: small molecules captured by biotinylated probe aFSTL3 – biochemical, small-molecule microarray, fluorescence 635/667, stem cell growth factor project, primary screen (AID 1064).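 Also: measures binding of the biotinylated anti-FSTL3 antibody to printed compounds.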 The note with it: higher = more signal.
Assay [2] is described as follows: binders from COS7 lysate, DM2A8 probe, primary screen, torsin A project, cell lysate, small-molecule microarray, fluorescence 635/667 (AID 1065). The conditions noted are these: higher = more signal, COS7 lysate expressing mutant human TOR1A.
Assay [3] in a line: small molecules captured by biotinylated probe aFGF2 – biochemical, small-molecule microarray, fluorescence 635/667, stem cell growth factor project, primary screen (AID 1067).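 Also: measures binding of biotinylated aFGF2 protein to printed compounds on slides; z-score merges feature fluorescence and signal-to-noise across triplicate slides.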 The conditions noted are these: higher = more signal.
Assay [4] in a line: small molecules captured by biotinylated probe aFGF10 – biochemical, small-molecule microarray, fluorescence 635/667, stem cell growth factor project, primary screen (AID 1071).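 Also: score merges 667 nm spot intensity and signal to noise from triplicate slides.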 The conditions noted are these: higher = more signal.
Assay [5] addresses Neurogenic locus notch homolog protein 2 (Homo sapiens) (UniProt Q04721). The assay is described as follows: small molecules binding Notch2 protein – biochemical, small-molecule microarray, 635 nm fluorescence, stem cell growth factors, primary screen (AID 1073). The conditions noted are these: higher = more signal.
Assay [6] deals with Pro-neuregulin-1, membrane-bound isoform (Homo sapiens) (UniProt Q02297). Briefly: small molecules binding neuregulin-1 protein – biochemical, small-molecule microarray, fluorescence 635/667, psychiatric disease protein project, primary screen (AID 1075).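 Also: score combines 667 nm spot fluorescence with signal to noise.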 The note with it: NRG1 binding, 635 nm fluorescence, higher = more signal.
Sequence of Pro-neuregulin-1, membrane-bound isoform (Homo sapiens) (Q02297 whole entry, looked up, the tested form may be a part, canonical isoform): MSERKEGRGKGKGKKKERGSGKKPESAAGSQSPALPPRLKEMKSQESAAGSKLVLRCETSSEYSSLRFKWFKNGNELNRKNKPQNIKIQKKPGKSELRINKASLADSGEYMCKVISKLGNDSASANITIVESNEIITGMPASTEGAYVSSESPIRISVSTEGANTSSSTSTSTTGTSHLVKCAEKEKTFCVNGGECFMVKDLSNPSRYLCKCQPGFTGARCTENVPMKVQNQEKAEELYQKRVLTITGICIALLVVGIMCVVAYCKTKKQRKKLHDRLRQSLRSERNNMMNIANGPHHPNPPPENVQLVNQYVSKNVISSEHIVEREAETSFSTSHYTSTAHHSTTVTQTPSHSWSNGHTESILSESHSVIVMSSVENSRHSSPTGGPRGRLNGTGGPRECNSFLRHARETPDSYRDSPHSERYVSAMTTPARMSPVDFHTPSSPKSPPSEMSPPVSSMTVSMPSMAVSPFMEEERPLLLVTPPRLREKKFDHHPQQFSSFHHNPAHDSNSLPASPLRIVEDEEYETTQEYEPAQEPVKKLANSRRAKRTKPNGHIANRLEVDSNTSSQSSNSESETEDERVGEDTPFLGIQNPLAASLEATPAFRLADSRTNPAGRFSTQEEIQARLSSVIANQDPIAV
For assay [7], the system named is Neuregulin-1 EGF-like domain. The assay is described as follows: small molecules binding NRG1 EGF domain – biochemical, small-molecule microarray, 635 nm fluorescence, primary screen (AID 1081).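 Also: binding of the protein to compounds printed on small-molecule microarray slides.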 The conditions noted are these: higher = more signal.
A short description of assay [8]: FRG1 expression reporter modulators in myotubes – cell-based, C2C12 myotubes, firefly/Renilla luciferase, luminescence, FRG1 inhibition for FSHD, primary screen (AID 1084). The conditions noted are these: FRG1 promoter luciferase, higher = more signal, called active from +8 up or from −8 down.
Assay [9] can be described thus: small molecules captured by biotinylated probe aFST – biochemical, small-molecule microarray, fluorescence 635/667, stem cell growth factor project, primary screen (AID 1086).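 Also: score merges 667 nm fluorescence with signal-to-noise of each printed compound spot.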 The conditions noted are these: higher = more signal.
The nature of assay [10]: binders of probe aHhip on microarray, primary screen, stem cell growth factor project, biochemical, small-molecule microarray, fluorescence 635/667 (AID 1087).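 Also: score merges spot fluorescence at 667nm with spot signal to noise ratio.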 The conditions noted are these: higher = more signal.
The test system of assay [11] is PRMT1 (protein arginine N-methyltransferase 1). Briefly: small molecules binding arginine methyltransferase PRMT1 – biochemical, small-molecule microarray, 635 nm fluorescence, primary screen (AID 1088).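 Also: binding of Prmt1 protein to compounds spotted on small-molecule microarray slides.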 The note with it: higher = more signal.
The nature of assay [12]: growth effects on S. cerevisiae YJM789 – YJM789 clinical isolate, OD600, 24 h, basal, primary screen (AID 1089).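 Also: growth of clinical yeast isolate S. cerevisiae YJM 789 seeded 1000 cells per well; test concentration not given here.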 The conditions noted are these: higher = more signal, called active from +8 up or from −8 down.
Assay [13] in a line: S. pombe growth modifiers, basal conditions – strain 972, OD600, 24 h, no modulator, primary screen (AID 1090).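 Also: basal condition with compound alone and no growth modifier present; test concentration not given here.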 The note with it: S. pombe 972 growth, higher = more signal, called active from +8 up or from −8 down.
Assay [14] can be described thus: budding yeast growth modifiers under rapamycin – strain BY4716, OD600, 96 h, primary screen (AID 1091). Also: test concentration not given here. The note with it: S. cerevisiae BY4716 + rapamycin, higher = more signal, called active from +8 up or from −8 down.
Assay [15] deals with Torsin-1A-interacting protein 2 (Homo sapiens) (UniProt Q8NFQ8). The assay is described as follows: small molecules binding lysate-expressed LULL1 – cell lysate, human LULL1 lysate, 635/667 nm fluorescence, primary screen (AID 1092).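 Also: score merges per-feature 667 nm fluorescence with signal-to-noise.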 The conditions noted are these: small-molecule microarray, hLULL1 lysate binding, 635 nm fluorescence; higher = more signal.
Sequence of Torsin-1A-interacting protein 2 (Homo sapiens) (Q8NFQ8 whole entry, looked up): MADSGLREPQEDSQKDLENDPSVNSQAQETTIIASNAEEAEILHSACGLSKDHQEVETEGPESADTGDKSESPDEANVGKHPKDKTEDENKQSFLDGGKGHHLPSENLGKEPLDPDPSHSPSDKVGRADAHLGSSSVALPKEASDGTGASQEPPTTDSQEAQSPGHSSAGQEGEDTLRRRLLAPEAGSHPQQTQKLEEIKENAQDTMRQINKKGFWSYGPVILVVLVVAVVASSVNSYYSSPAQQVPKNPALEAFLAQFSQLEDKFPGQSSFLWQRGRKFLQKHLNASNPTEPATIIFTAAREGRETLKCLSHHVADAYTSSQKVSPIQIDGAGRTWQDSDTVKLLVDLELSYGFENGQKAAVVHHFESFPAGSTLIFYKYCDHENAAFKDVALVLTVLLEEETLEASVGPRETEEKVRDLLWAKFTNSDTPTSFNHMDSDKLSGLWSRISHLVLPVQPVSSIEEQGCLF
A short description of assay [16]: optical density change of DRC41 E. coli – strain DRC41, OD650, 24 h, E. coli filamentation project, primary screen (AID 1093).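 Also: MC1000 strain lacking acrAB efflux and sulA so SOS filamentation is blocked; test concentration not given here.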 The conditions noted are these: E. coli DRC41 growth, higher = more signal, called active from +8 up or from −8 down.
A short description of assay [17]: probe aLefty2 binding to arrayed compounds – biochemical, biotinylated probe, 635/667 nm fluorescence, primary screen (AID 1094).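 Also: score merges spot fluorescence near 667 nm with spot signal-to-noise ratio.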 The conditions noted are these: small-molecule microarray, higher = more signal.
In assay [18] the test system is Noggin (protein binding on small-molecule microarray). The assay is described as follows: small molecules binding Noggin protein – biochemical, 635/667 nm fluorescence, primary screen (AID 1095).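 Also: score merges 667 nm feature fluorescence with signal to noise over triplicate slides.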 The conditions noted are these: 635 nm fluorescence, higher = more signal.
In assay [19] the target is Neurogenic locus notch homolog protein 3 (Homo sapiens) (UniProt Q9UM47). The assay is described as follows: small molecules binding NOTCH3 protein – biochemical, 635/667 nm fluorescence, primary screen (AID 1096). The note with it: small-molecule microarray, 635 nm fluorescence, higher = more signal.
Sequence of Neurogenic locus notch homolog protein 3 (Homo sapiens) (Q9UM47 whole entry, looked up): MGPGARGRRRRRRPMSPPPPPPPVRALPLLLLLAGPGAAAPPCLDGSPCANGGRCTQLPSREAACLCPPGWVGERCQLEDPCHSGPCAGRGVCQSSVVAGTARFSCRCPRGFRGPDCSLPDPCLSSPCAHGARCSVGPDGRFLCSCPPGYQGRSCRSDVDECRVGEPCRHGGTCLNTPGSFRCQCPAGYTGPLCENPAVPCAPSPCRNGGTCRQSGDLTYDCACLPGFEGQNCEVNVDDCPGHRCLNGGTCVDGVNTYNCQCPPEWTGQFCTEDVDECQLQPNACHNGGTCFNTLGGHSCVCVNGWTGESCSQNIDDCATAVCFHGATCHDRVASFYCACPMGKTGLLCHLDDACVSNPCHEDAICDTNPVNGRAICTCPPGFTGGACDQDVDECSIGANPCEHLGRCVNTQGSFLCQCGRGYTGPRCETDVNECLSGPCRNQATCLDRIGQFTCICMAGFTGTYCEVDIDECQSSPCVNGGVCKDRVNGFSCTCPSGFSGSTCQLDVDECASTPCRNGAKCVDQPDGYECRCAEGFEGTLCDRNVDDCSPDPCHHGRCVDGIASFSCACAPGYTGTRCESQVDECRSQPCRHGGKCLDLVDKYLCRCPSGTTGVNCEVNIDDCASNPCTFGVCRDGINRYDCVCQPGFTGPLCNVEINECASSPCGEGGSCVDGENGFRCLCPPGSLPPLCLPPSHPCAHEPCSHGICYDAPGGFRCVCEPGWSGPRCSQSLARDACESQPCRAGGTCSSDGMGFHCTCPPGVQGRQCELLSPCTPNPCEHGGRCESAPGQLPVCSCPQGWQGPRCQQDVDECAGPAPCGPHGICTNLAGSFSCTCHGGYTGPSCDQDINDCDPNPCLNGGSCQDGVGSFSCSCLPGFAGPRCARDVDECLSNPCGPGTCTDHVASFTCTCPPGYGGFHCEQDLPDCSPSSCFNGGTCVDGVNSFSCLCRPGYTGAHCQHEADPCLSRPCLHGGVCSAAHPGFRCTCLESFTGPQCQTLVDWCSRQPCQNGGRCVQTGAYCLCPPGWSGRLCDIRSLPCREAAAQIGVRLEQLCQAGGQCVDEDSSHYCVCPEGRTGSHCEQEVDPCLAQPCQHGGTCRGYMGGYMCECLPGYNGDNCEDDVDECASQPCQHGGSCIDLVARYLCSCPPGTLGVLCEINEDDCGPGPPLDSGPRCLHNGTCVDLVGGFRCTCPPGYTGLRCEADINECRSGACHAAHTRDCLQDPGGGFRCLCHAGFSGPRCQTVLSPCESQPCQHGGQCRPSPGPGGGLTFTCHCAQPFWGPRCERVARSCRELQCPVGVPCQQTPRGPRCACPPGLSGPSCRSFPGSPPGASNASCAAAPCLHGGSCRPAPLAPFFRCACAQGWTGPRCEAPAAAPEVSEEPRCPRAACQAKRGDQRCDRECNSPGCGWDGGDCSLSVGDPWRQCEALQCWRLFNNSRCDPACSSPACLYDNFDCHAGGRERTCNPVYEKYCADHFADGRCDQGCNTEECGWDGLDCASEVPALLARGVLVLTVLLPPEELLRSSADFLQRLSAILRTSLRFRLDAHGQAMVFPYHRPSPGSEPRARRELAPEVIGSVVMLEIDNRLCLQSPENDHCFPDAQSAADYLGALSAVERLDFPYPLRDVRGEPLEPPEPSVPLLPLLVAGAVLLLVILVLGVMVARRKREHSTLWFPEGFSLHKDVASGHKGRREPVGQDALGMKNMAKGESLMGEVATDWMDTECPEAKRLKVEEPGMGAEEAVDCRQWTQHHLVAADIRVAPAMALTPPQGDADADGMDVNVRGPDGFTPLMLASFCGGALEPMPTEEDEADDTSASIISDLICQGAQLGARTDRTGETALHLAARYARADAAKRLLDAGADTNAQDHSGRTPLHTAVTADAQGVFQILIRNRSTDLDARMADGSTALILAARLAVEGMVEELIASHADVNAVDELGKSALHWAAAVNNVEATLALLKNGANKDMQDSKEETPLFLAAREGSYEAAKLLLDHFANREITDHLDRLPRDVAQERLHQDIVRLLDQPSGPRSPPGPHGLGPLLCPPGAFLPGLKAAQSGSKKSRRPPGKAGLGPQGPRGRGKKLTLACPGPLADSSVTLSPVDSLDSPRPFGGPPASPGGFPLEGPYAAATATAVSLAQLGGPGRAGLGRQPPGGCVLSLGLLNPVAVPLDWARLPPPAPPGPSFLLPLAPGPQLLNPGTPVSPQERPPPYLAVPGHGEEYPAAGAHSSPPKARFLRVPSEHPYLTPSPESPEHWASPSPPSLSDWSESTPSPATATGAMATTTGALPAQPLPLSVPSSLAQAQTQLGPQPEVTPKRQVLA
The nature of assay [20]: probe aEGFR binding to arrayed compounds – biochemical, biotinylated probe, 635/667 nm fluorescence, primary screen (AID 1097).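 Also: probe is a biotinylated anti-EGFR antibody binding compounds printed on slides; score combines fluorescence near 667 nm and signal to noise of each spot.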 The conditions noted are these: small-molecule microarray, higher = more signal.

Activity calls are given as the source filed them.

As for `CO[C@H]1O[C@H](CO)[C@@H](OC(=O)Nc2ccccc2)[C@H](OC(=O)Nc2ccccc2-c2ccccc2)[C@H]1OC(=O)Nc1ccccc1-c1ccccc1`, the composite z-score in assay [1] was 0.183; in [2], 1.85; in [3], -0.0449; in [4] it was 0.567; in assay [5], 0.555; in assay [6] it was 1.31. Further, the composite z-score in [7] is 1.3; in assay [9], 0.714; in assay [10], -0.0296; in assay [11], 1.54; in assay [15], 2.91; in [17], -0.0699. Besides, the composite z-score in assay [18] is 0.764; in assay [19], 0.965; in assay [20] it was -0.0978. Also, the z-score is -0.114 (inactive) in [8]; -2.03 (inactive) in assay [12]; -0.674 (inactive) in assay [13]; 1.22 (inactive) in assay [14]; 1.39 (inactive) in assay [16].
Turning to `O=C(NCc1ccccc1)[C@@H]1c2ccccc2C(=O)N(Cc2ccccc2Cl)[C@H]1c1ccc(CO)cc1`, the composite z-score in assay [1] came out at 0.389; in assay [2] it was 0.658; in assay [3] it was 0.0139; in assay [4], 0.124; in assay [5], 1.21; in assay [6] it was 0.887. Moreover, the composite z-score in assay [7] was found to be 1.25; in assay [9], 0.893; in assay [10], 0.0623; in assay [11], 1.41; in [15] it was 2.69; in assay [17] it was 0.054. The figures for the composite z-score in [18], in assay [19] and in assay [20] were 1.17, 1.05 and 0.103, respectively. In addition, the z-score was -2.93 (inactive) in [8]; -0.21 (inactive) in [12]; -1.82 (inactive) in [13]; -1.49 (inactive) in [14]; 2.1 (inactive) in [16].
For `COc1ccc(C#Cc2ccc3c(c2)[C@]2(C(=O)N3)[C@H](c3ccc(O)cc3)N3[C@H](c4ccccc4)[C@H](c4ccccc4)OC(=O)[C@H]3[C@@H]2C(N)=O)cc1`, the composite z-score in assay [1] is 0.573; in assay [2], 0.395; in [3] it was 0.0519; in assay [4], 0.889; in assay [5], -0.695; in [6], 1.68. Moreover, the composite z-score was 0.785 in assay [7]; -0.235 in assay [9]; -0.24 in [10]; 0.632 in assay [11]; 2.14 in assay [15]; -0.2 in assay [17]. Moreover, the values for the composite z-score in [18], in assay [19] and in assay [20] were -0.877, -0.854 and -0.401, respectively. For the same molecule, the z-score is 0.532 (inactive) in assay [8]; 1.46 (inactive) in assay [12]; -1.02 (inactive) in assay [13]; 2.73 (inactive) in assay [14]; 1.68 (inactive) in assay [16].
`CN(C)CCCC[C@@H]1NC(=O)[C@@H]2C[C@H](C(=O)NCCCCCNC(=O)CS)[C@H](c3cccc(OCCO)c3)N2C1=O`: the composite z-score in [1] is 0.32; in assay [2] it was 0.532; in assay [3], -0.101; in assay [4], 0.141; in assay [5], 0.393; in [6] it was 0.267. Further, the composite z-score was found to be 1.2 in assay [7]; 0.19 in assay [9]; 0.259 in assay [10]; 1.07 in assay [11]; 0.127 in assay [15]; 0.0494 in assay [17]. Also, the composite z-score in assay [18] is 1.62; in assay [19] it was 0.162; in assay [20] it was 0.186. Further, the z-score in assay [8] is 0.37 (inactive); in assay [12], -2.64 (inactive); in assay [13], -1.81 (inactive); in assay [14] it was -2.15 (inactive); in assay [16], 2.1 (inactive).
For the molecule `C[N+](C)(C)CCCCNC(=O)[C@@H]1C[C@@H]2C(=O)NCC(=O)N2[C@@H]1c1cccc(OCCO)c1`, the composite z-score was -0.501 in assay [1]; 2.04 in assay [2]; -0.085 in assay [3]; 1.05 in [4]; -0.544 in assay [5]; 1.22 in assay [6]. Also, the composite z-score was 1.34 in assay [7]; 0.432 in assay [9]; 0.167 in assay [10]; 1.39 in [11]; 2.47 in assay [15]; -0.0607 in assay [17]. The results for the composite z-score in assay [18], in assay [19] and in assay [20] were 1.88, 1.14 and 0.0526, respectively. Further, the z-score was -0.53 (inactive) in assay [8]; 2.16 (inactive) in assay [12]; -0.823 (inactive) in [13]; -1.89 (inactive) in assay [14]; 1.73 (inactive) in [16].
